Screening results: PubChem BioAssay, The Scripps Research Institute Molecular Screening Center
hcDAF12 agonist: H. contortus DAF-12 nuclear receptor activators, primary screen, cell-based, luminescence, HEK293, lit1-tk-luc reporter | hit rate 1.4% among 370,000 | HEK293 hcDAF-12 lit1-tk-luc reporter; 0% DMSO, 100% Δ7-dafachronic acid | activation, % at 6.8 µM;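 active = activation above the mean of all tested compounds plus 3 SD, cut at about 5.5% in these data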;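 note: 100% = response to 3 µM Δ7-dafachronic acid high control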
ssDAF-12 act: S. stercoralis DAF-12 nuclear receptor activators, primary screen, cell-based, luminescence, HEK293, GRIP1 co-expression, lit1-tk-luc; activation, % at 6.8 µM; HEK293 ssDAF-12/GRIP1 lit1-tk-luc reporter; % of 3 µM dafachronic acid response; hit rate 1% among 370,000; Nuclear hormone receptor DAF-12 (Strongyloides stercoralis);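 active = activation above the mean over all tested compounds plus 3 SD, cut at about 0.9% in these data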;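 note: 0% = DMSO-only wells and 100% = 3 µM delta7-dafachronic acid wells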
hgDAF-12 ag: H. glycines DAF-12 receptor agonists, primary screen, cell-based, luminescence, HEK293, GAL4 fusion, UAS-luciferase | hit rate 1.8% among 370,000 | activation, % at 6.8 µM | Nuclear hormone receptor DAF-12 (Heterodera glycines), GAL4 fusion | HEK293 GAL4-hgDAF12 UAS-luciferase reporter, agonist luminescence; normalized to butyrate control;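 active = activation above a cutoff set at the mean of all screened compounds plus 3 SD, cut at about 10% in these data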;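 note: 0% = DMSO wells and 100% = sodium butyrate wells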
DAX1 inh-1: DAX1 (NR0B1) inhibitors, primary screen, cell-based, HEK293, Gal4-DAX1, luciferase luminescence; hit rate 0.99% among 340,000; HEK293 Gal4-DAX1 luciferase reporter; inhibition, % at 6.75 µM;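 active = inhibition above the mean over all tested compounds plus 3 SD, cut at about 4.2% in these data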;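 note: 0% = DAX1-transfected cells with DMSO and 100% = empty-vector control cells with DMSO; inhibition shows as a rise in luminescence from relieved DAX1 repression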
Target sequence (P51843 207-470 limits assumed): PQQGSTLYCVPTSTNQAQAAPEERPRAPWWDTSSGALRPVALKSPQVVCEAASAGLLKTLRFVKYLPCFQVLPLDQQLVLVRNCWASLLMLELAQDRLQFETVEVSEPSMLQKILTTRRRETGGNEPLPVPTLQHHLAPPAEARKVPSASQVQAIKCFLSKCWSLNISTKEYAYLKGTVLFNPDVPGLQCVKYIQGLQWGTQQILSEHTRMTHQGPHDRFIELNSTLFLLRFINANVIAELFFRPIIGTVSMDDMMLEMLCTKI
DAX1 inh-2: DAX1 (NR0B1) inhibitors on StAR promoter, primary screen, cell-based, luminescence, SF-1 (NR5A1), full-length DAX-1; hit rate 1.1% among 370,000; HEK293T StAR-luciferase reporter, SF-1/DAX-1 repression relief; inhibition, % at 6.8 µM; AID 652010, 2013;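 active = inhibition above the mean over all tested compounds plus 3 SD, cut at about 3.6% in these data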;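 note: 0% = DAX-1 cells with DMSO and 100% = cells lacking DAX-1 with DMSO; higher inhibition means more luminescence from relief of DAX-1 repression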
LXRb hcDAF ctr: LXR agonists, Gal4 luciferase reporter, confirmation, counter-screen for hcDAF-12 agonist project, cell-based, luminescence, HEK293, H. contortus campaign | 3,400 tested, under 10 active | activation, % at 6.8 µM | HEK293 Gal4-LXR tk-luc reporter, 24 h; normalized: DMSO 0%, positive control 100% | shares compounds with hcDAF12 agonist | AID 743027, 2013;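 active = mean percent activation of the reporter above a cutoff set as the average over tested compounds plus their standard deviation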
hcDAF12 conf: H. contortus DAF-12 receptor agonists, confirmation, cell-based, luminescence, HEK293, lit1-tk-luc, triplicate; shares compounds with hcDAF12 agonist; HEK293 hcDAF-12 lit1-tk-luc reporter; % of Δ7-dafachronic acid response; activation, % at 6.8 µM; hit rate 61% among 3,400; AID 743032, 2013;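 active = mean activation across triplicate tests above the threshold derived from the earlier primary screen, cut at about 5.5% in these data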;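 note: 0% = DMSO only wells and 100% = 3 µM Δ7-dafachronic acid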
* = called active by the depositor; / = not tested or not shown. Shown are actives, neighbours in structure and some others; about 4.1% of the full set was active somewhere.

SMILES | hcDAF12 agonist | ssDAF-12 act | hgDAF-12 ag | DAX1 inh-1 | DAX1 inh-2 | LXRb hcDAF ctr | hcDAF12 conf
Cc1cc(C)cc(C(=O)OCCCN(C)C2CN(Cc3cn(Cc4ccccc4F)nn3)S(=O)(=O)C2)c1 (centres undefined) | -2 | -2 | -1 | / | -1 | / | /
Cc1ccc(/C=N/NC(=O)c2ccc3c(c2)OCCO3)s1 | 3 | 0 | 6 | 4 | 2 | / | /
CNC(=O)NC(=O)C(OC(=O)CCNS(=O)(=O)c1ccccc1)c1ccccc1 (centres undefined) | 7.2* | 0 | 1 | 1 | 0 | 0 | 1
COc1ccccc1NC(=O)c1sc2nc3n(c(=O)c2c1C)CCC3 | 0 | -1 | 4 | 0 | 0 | / | /
COC(=O)C1=C(C)N(C)C(=NCc2cccc(C(F)(F)F)c2)NC1c1ccc(Cl)cc1 (centres undefined) | 0 | -1 | 2 | / | -1 | / | /
Cc1cc(C)n2cc(-c3ccc(Cl)cc3)c(C(=O)O)c2n1 | 10* | 1.4* | 8 | 1 | 3 | 1 | 9.3*
CCOc1ccc(OCc2ccc(C(=O)N3CCCC3)o2)cc1 | 2 | -1 | 3 | -1 | 0 | / | /
COC(=O)[C@]12C[C@H](CC(=O)NCc3ccccc3)C(=O)N(Cc3ccc(Cl)cc3Cl)C1=C[C@H](COCc1ccccc1)O[C@@H]2C | 0 | -1 | -1 | / | -1 | / | /
O=C(Nc1ccccc1)N1CCc2ccccc2C1 | 6.8* | 0 | 11* | 2 | 1 | 1 | 7.9*
O=C(CNCc1ccccc1[N+](=O)[O-])N1CCC2(CC1)OCCO2 | 7.0* | 0 | 13* | / | 2 | 0 | 5
CC(CCN1CCC(C(O)(c2ccccc2)c2ccccc2)CC1)Oc1cccc(F)c1 (centres undefined) | 11* | 0 | 1 | / | 0 | 0 | 2
N#CC1(c2ccccc2)CCCN1C(=O)c1ccccc1Br (centres undefined) | 10* | 0 | -1 | 0 | 0 | 0 | 2
O=C(N/N=C/c1ccc(O)c(Br)c1)c1cc2c(ccc3ccccc32)o1 | 2 | -1 | -4 | 0 | 1 | / | /
C(=C\c1ccc2ccccc2n1)/c1ccccc1 | 14* | 1.3* | 6 | -2 | 2 | 1 | 13*
COc1ccc(S(=O)(=O)Nc2c(C(=O)O)[nH]c3ccccc23)cc1OC | 7.9* | 2.0* | 6 | 0 | 0 | 0 | 5
O=c1nc2c(O)cccn2c2c1c(=O)[nH]c1ccccc12 | 3 | -1 | -1 | 1 | 1 | / | /
COC(=O)[C@H](Cc1ccccc1)NC(=O)[C@H]1O[C@@H](n2cnc3c(=O)[nH]c(N)nc32)[C@H](O)[C@@H]1O | -1 | 0 | 0 | / | 0 | / | /
Cc1cccc(NC(=O)COC(=O)Cc2c[nH]c3ccccc23)c1C | 1 | 0 | 2 | -1 | 0 | / | /
COc1ccc(C(=O)NCC2CCN(C(=O)C(=O)c3cccs3)CC2)c(OC)c1 | -2 | -1 | 0 | / | 0 | / | /
CN1/C(=C/C(=O)c2cccs2)Sc2ccccc21 | 22* | 4.5* | 18* | 1 | 4.4* | 2 | 24*
N#C/C(=C\c1c(Cl)cccc1Cl)c1nc2ccccc2o1 | 6.6* | -1 | 1 | 0 | -1 | 0 | 0
O=C(NN=Cc1ccc2c(c1)OCO2)c1ccncc1 | 0 | -1 | -1 | 1 | 1 | / | /
COc1cc(Cl)ccc1OCc1cc(C(=O)NCC(C)(C)N2CCOCC2)no1 | 2 | -1 | 6 | -1 | 1 | / | /
O=C(OCC#CCSc1nnc(-c2cccc3ccccc23)o1)c1cccc(C(F)(F)F)c1 | -1 | -2 | 0 | / | / | / | /
